About 5,700 (36%) of roughly 16,000 compounds were called active. Roughly 24% stayed inconclusive and do not appear here. The list shows a part of the results. Unmarked numbers belong to inactive results. Calls come from the whole dose curve; as a rule, active = well fitted curve in the direction sought with a large enough effect; inconclusive = small, poorly fitted or top-dose-only effect, or effect the other way; inactive = no such curve, though single readings can be large or run the other way.
These compounds were tested against Cytochrome P450 1A2 (Homo sapiens) (UniProt P05177) (assay: Cytochrome panel assay with activity outcomes). Conditions: recombinant CYP, pro-luciferin dealkylation, luminescence, p450-cyp1a2; series mostly up to 57.1 µM; activity, negative = inhibition: at the top concentration.
Cytochrome P450 1A2 (Homo sapiens), sequence (P05177 whole entry, looked up): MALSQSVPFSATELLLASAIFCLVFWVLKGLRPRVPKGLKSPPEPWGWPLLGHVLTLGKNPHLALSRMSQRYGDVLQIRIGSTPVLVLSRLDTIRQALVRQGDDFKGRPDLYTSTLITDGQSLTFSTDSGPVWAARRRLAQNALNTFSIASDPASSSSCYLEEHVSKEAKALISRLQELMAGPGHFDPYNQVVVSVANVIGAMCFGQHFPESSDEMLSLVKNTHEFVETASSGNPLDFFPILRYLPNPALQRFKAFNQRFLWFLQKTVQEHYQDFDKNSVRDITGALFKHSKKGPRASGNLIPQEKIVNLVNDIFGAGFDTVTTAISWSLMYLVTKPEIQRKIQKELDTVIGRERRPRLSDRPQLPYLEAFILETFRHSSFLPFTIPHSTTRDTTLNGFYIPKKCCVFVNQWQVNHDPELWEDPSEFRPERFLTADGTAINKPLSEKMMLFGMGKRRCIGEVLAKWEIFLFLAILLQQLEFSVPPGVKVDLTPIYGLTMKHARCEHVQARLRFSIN
For CCC(=O)N1CCN(C(=O)c2ccccc2)CC1, the “activity, negative = inhibition” value was -2.9%. CCNc1ncc2nc(-c3ccccc3)c(=O)n(CCC#N)c2n1 was tested, and the AC50 was 3.16 µM (active). CC(C)(CS)C(=O)N1CCC[C@H]1C(=O)O gave an activity, negative = inhibition of 10.1% [at 25.6 µM]. O=C(CCc1ccccc1)NNC(=O)c1ccco1 was tested, and the “activity, negative = inhibition” value was 7.32%. Cn1cccc1C(=O)N1CCC2(CC1)CN(c1ccccn1)C2 was tested, and the “activity, negative = inhibition” value was -2.09%. With CCCCc1cc2ccccc2c(OCCN(C)C)n1 the AC50 was 0.0794 µM (active). With C[C@@H](C(=O)Nc1ccc2ccccc2c1)[C@H]1C[C@]1(C)[C@H](NS(=O)(=O)c1ccc2ccccc2c1)c1ccccc1 the “activity, negative = inhibition” value was -17.8%. In the case of Cc1nc2ncnn2c(C)c1CCC(=O)N1CCN(C(=O)c2ccco2)CC1, the “activity, negative = inhibition” value is reported as 2.36%. In the case of CCN(CC)S(=O)(=O)c1cccc2c(N(C)C)cccc12, the AC50 is reported as 7.08 µM (active). In the case of Cc1ccc(Sc2nc(C)cc(C)c2S(C)(=O)=O)cc1, the AC50 is reported as 10 µM (active). In the case of COc1cccc(/C(O)=C2/C(=O)C(=O)N(c3cc(C)on3)C2c2cccs2)c1 (centres undefined), the “activity, negative = inhibition” value is reported as -13.9%. With CCC(c1nnnn1CCOC)N1CCN(C(=O)c2ccco2)CC1 (centres undefined) the AC50 was “inactive”. COc1cccc(-c2nc(CS(=O)(=O)CC(=O)NCCCOC(C)C)c(C)o2)c1 was tested, and the “activity, negative = inhibition” value was -11.6%. O=S(=O)(O)C1CCNCC1 was tested, and the “activity, negative = inhibition” value was 7.71%. For FC(F)(F)c1ccc(N2CCN(c3cc(-c4ccccc4)nc4ncnn34)CC2)nc1, the AC50 was 10 µM (active). In the case of N#Cc1cccc(-c2nccc(NCc3cccs3)n2)c1, the AC50 is reported as 0.251 µM (active). For O=C(O)c1cccnc1SCC(=O)N1CCCCCC1, the “activity, negative = inhibition” value was -7.56%. CC(C)NC(=O)N1CC[C@@]2(CCCN(C(=O)c3cc(C(F)(F)F)cc(C(F)(F)F)c3)C2)C1 was tested, and the “activity, negative = inhibition” value was 8.13%. For COC(=O)[C@@]1(Cc2ccccc2)[C@H]2c3cc(C(=O)N4CCCC4)n(Cc4ccsc4Br)c3C[C@H]2CN1C(=O)c1ccccc1, the “activity, negative = inhibition” value was -16.5%. With CN(C)Cc1ccccc1-c1nccc(NCc2cccs2)n1 the AC50 was 0.794 µM (active). In the case of O=C(O)c1nc2nc(Cl)c(Cl)nc2[nH]1, the activity, negative = inhibition is reported as -18.2% [at 11.4 µM]. COc1ccc(NC(=O)C2(c3ccc(NC(=O)c4ccc(OC(C)=O)cc4)cc3)CCCC2)cc1 was tested, and the “activity, negative = inhibition” value was 6.01%. In the case of CC(C)(C)c1ccc(C(=O)N2CCC(C(=O)NCCC3=CCCCC3)CC2)cc1, the “activity, negative = inhibition” value is reported as -2.75%. With CCCN(CCC)CCNC(=O)C1CCCN(S(=O)(=O)c2ccc3c(c2)oc(=O)n3C)C1 (centres undefined) the “activity, negative = inhibition” value was 11.6%. For O=[N+]([O-])c1ccc(N2CCCC2)cc1N1CCCC1, the AC50 was 0.316 µM (active). CCC(=O)NNc1cc(=O)c2c(=O)n(C)c(=O)n(C)c2[nH]1 was tested, and the AC50 was 2.82 µM (active). For CCCCOC(=O)CSc1nnc(-c2cc(OC)c(OC)c(OC)c2)o1, the AC50 was 31.6 µM (active). In the case of CN1CCN(c2nc(-c3ccoc3)nc3ccccc23)CC1, the AC50 is reported as 1.26 µM (active). In the case of CCOC(=O)NNc1nncc2ccccc12, the AC50 is reported as 5.01 µM (active). CN1CCN(c2ncncc2-c2ccc(N(C)C)cc2)CC1 was tested, and the AC50 was 12.6 µM (active). O=C(c1ccco1)N1CCC2(CCN(Cc3ccccc3)CC2)CC1 was tested, and the “activity, negative = inhibition” value was 0.0929%. In the case of C[C@]12CC[C@H]3c4ccc(OC[C@H]5CO5)cc4CC[C@H]3[C@H]1CC[C@@H]2O, the “activity, negative = inhibition” value is reported as -8.48% [at 11.4 µM]. In the case of CCn1c(=O)[nH]c2ccccc2c1=O, the AC50 is reported as 1.78 µM (active). For CCn1c(CSCc2ccc(C)cc2)nnc1SCC(=O)NCc1ccccc1, the “activity, negative = inhibition” value was -12.9%. In the case of CCCCn1c(=N)n(CC(=O)c2ccco2)c2ccccc21, the AC50 is reported as 8.91 µM (active). For N#Cc1ccc(C(c2nnnn2C2CCCC2)N2CCC(Cc3ccccc3)CC2)cc1 (centres undefined), the “activity, negative = inhibition” value was 0.969%. With Cc1ccc(C(N)=Nc2ccccc2)cc1 the activity, negative = inhibition was -14.7% [at 11.4 µM]. For FC(F)(F)c1ccccc1-c1cc(N2CCNCC2)ncn1, the AC50 was 5.01 µM (active). In the case of COc1cc(C(=O)OCC(=O)Nc2cc(C)on2)cc(OC)c1OC, the “activity, negative = inhibition” value is reported as -14.8%. For COc1ccc(S(=O)(=O)N(CCc2ccccc2)CC(=O)N2CCOCC2)cc1, the “activity, negative = inhibition” value was -25.1%. With CC(C)NCC[C@@H](O)c1cc2ccccc2o1 the activity, negative = inhibition was -2.1% [at 2.29 µM]. In the case of CN(C)c1ccc(O)c2c1C[C@H]1C[C@H]3[C@@H](N(C)C)C(=O)C(C(N)=O)=C(O)[C@]3(O)C(=O)C1=C2O, the activity, negative = inhibition is reported as -5.13% [at 25.6 µM]. With CC(O)(CS(=O)(=O)Cc1ccccc1Cl)C(=O)Nc1cccc(C(F)(F)F)c1 (centres undefined) the “activity, negative = inhibition” value was -13.5%. In the case of C[C@@]12CC3CC(N)(C1)C[C@@](C)(C3)C2, the “activity, negative = inhibition” value is reported as -6.72% [at 25.6 µM]. With Cc1ccc(C(=O)NC(=S)Nc2ccc3c(c2)OCCO3)c(C)c1 the AC50 was 7.08 µM (active). Nc1nc(N)nc(CCCc2nc(N)nc(N)n2)n1 showed an activity, negative = inhibition of -16.3% [at 11.4 µM]. In the case of CS(=O)(=O)Nc1cccc(-c2cncnc2-n2ccnc2)c1, the AC50 is reported as 15.8 µM (active). Clc1ccc(Nc2ncn[nH]2)cc1 was tested, and the AC50 was 4.47 µM (active). In the case of C/C(=N\NC(N)=S)c1ccc[nH]1, the AC50 is reported as 3.16 µM (active). For COc1cc2ccc([C@H](C)NCC#N)cc2cc1OC, the AC50 was 0.501 µM (active). In the case of Cn1c(=O)n(CCC(=O)O)c2ccccc21, the “activity, negative = inhibition” value is reported as -19.4%. With CO[C@@H]1/C=C\O[C@@]2(C)Oc3c(C)c(O)c4c(c3C2=O)C(=N[C@H]2CC[C@H](O)O[C@@H]2C)C=C(NC(=O)/C(C)=C\C(=O)[C@@H]2C[C@@H]2[C@@H](O)[C@H](C)[C@@H](O)[C@H](C)[C@H](OC(C)=O)[C@@H]1C)C4=O the “activity, negative = inhibition” value was -9.54% [at 11.4 µM]. In the case of COCC(=O)N1CCC2(CCCN(Cc3cc(C(F)(F)F)cc(C(F)(F)F)c3)C2)CC1, the “activity, negative = inhibition” value is reported as 3.63%. COc1ccc(-n2c(-c3cnccn3)n[nH]c2=S)cc1 was tested, and the “activity, negative = inhibition” value was 1.32%. CC(C)N=c1cc2n(-c3ccc(Cl)cc3)c3ccccc3nc-2cc1Nc1ccc(Cl)cc1 was tested, and the “activity, negative = inhibition” value was -16.6% [at 25.6 µM]. For CN(C)CCN(Cc1cccs1)c1ccccn1, the “activity, negative = inhibition” value was -19.1%. For O=C(O)c1cccc(CN2CCCCC2)c1, the activity, negative = inhibition was -16.7% [at 11.4 µM]. For CCc1nc2cc(CC(=O)O)ccc2o1, the “activity, negative = inhibition” value was 0.515%. In the case of Cc1ccc(Cc2cnc(NC(=O)c3cccs3)s2)cc1, the AC50 is reported as 1.41 µM (active). With C[C@@]1(C(NC(=O)Cc2ccccc2)c2ccc(-c3ccccc3)cc2)C[C@H]1C1CCCCC1 (some centres undefined) the “activity, negative = inhibition” value was 0.414%. CC(C)(C)C(=O)Nc1cccc(-c2nc3ccccc3c(=O)o2)c1 was tested, and the AC50 was 11.2 µM (active). With CC(CCc1ccccc1)NS(=O)(=O)c1ccccc1 (centres undefined) the AC50 was 14.1 µM (active). With COc1ccc(-n2c(=O)c(C)nc3cnc(N4CCNCC4)nc32)cc1 the AC50 was 15.8 µM (active). COc1ccccc1CN1CC[C@@]2(CCCN(C(C)=O)C2)C1 was tested, and the “activity, negative = inhibition” value was 2.29%. In the case of C#CCSc1nc(Cc2ccc(Cl)cc2)nc2ccccc12, the AC50 is reported as 1.26 µM (active). In the case of CSc1nnnc2ccccc12, the AC50 is reported as 3.16 µM (active). In the case of COc1ccccc1NC(=O)Cn1cncc1-c1ccc([N+](=O)[O-])cc1, the “activity, negative = inhibition” value is reported as -23.8%. For O=C(NCCOC(=O)c1ccc(C(=O)OCCNC(=O)c2cccnc2)s1)c1cccnc1, the “activity, negative = inhibition” value was -9.26%. With C[C@H](Nc1ncnc2sc3c(c12)CCC3)C(=O)O the “activity, negative = inhibition” value was -17.4%. In the case of O=C(O)C1=CC(=C(c2ccc(O)c(C(=O)O)c2)c2ccc(O)c(C(=O)O)c2)C=CC1=O, the AC50 is reported as 10 µM (active). For COc1ccc(NC(=O)CCSc2cc(C)c3ccccc3n2)cc1, the AC50 was 7.08 µM (active). With Cc1ccc(NC(=O)CCc2c(C)nc3ncnn3c2C)nc1 the “activity, negative = inhibition” value was -18.5%. Work on C[C@H]1CC(C)(C)C[C@@](OCCN2CCCCC2)(c2ccccc2)C1 yielded an activity, negative = inhibition of 0.209% [at 11.4 µM]. With CCN(CC(=O)NCc1cccs1)S(=O)(=O)c1ccc(C(C)C)cc1 the “activity, negative = inhibition” value was -27.2%. For Cc1cnc(CNc2cc(-c3ccccc3C)ncn2)cn1, the AC50 was 12.6 µM (active). Cc1cc(N)c2ccccc2[n+]1CCCCCCCCCC[n+]1c(C)cc(N)c2ccccc21 was tested, and the “activity, negative = inhibition” value was -8.27%. With CC1CC2(CCCCC2)N2C(=O)C(=O)c3cccc1c32 (centres undefined) the AC50 was 2.24 µM (active). Cc1ccc(C(=O)N2CCN(c3cc(=O)[nH]nc3-c3ccccc3)CC2)cc1 was tested, and the “activity, negative = inhibition” value was -1.63%. Oc1ccc(-c2[nH]ncc2-c2ccc(Cl)cc2)c(O)c1 was tested, and the AC50 was 1.58 µM (active). In the case of CC(=O)Nc1ccc(N2CCCCC2)cc1, the AC50 is reported as 14.1 µM (active). N#Cc1cccc(C(c2nnnn2C2CCCC2)N2CCCCCC2)c1 (centres undefined) was tested, and the “activity, negative = inhibition” value was -27.6%. In the case of CN(CC(=O)N1CCN(c2ccccc2)CC1)S(=O)(=O)c1cnc[nH]1, the AC50 is reported as “inactive”. For COC(=O)c1ccc(CSc2nc3cc(Cl)ccc3s2)o1, the AC50 was 2 µM (active). For C=CCSc1ccsc1C(=O)O, the “activity, negative = inhibition” value was 4%. With COCCn1c(=O)c(CCc2ccccc2)nc2cnc(OC)nc21 the AC50 was 10 µM (active). In the case of Cc1cnnn1-c1ccc(C(=O)CCl)cc1, the AC50 is reported as 2.82 µM (active). In the case of N[C@H](C(=O)O)c1ccc(C(=O)O)cc1, the “activity, negative = inhibition” value is reported as -18.9%. CC(C)(C)N1C(=O)[C@H]2[C@@H]3[C@H](O)C=CC(=O)[C@H]3CC[C@H]2C1=O showed an activity, negative = inhibition of -5.4% [at 11.4 µM]. In the case of O=C(Nc1cccc(F)c1)N1CC2(CCN(C(=O)c3cc(C(F)(F)F)cc(C(F)(F)F)c3)CC2)C1, the “activity, negative = inhibition” value is reported as -6.78%.

From PubChem BioAssay AID1851 (National Center for Advancing Translational Sciences (NCATS), 2009)
% is set by controls: 0 for no effect and ±100 for the full control effect.
